# Source: PubChem BioAssay (NCI)
# About 83,000 compounds went through this panel and 20% of them were active in at least one assay; those are over-represented in the sample as a whole.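 Single-dose data. Exposure time 48 hours. Values below 10 considered active.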 Active and inactive are the calls of the source.
# Tested on: SK-MEL-28 melanoma
# Experiment: NCI-60 one-dose screen, 48 h (100 = growth as untreated, 0 = no growth, -100 = all killed)
# Settings: 10 µM
# Method: Growth inhibition of the SK-MEL-28 human tumor cell line is measured as a screen for anti-cancer activity. Cells are grown in 96 well plates and exposed to the test compound for 48 hours. Compounds are tested at a single concentration, which is 10^-5 M for most compounds. The reported endpoint is percent growth (GI% or GIPRCNT), where numbers from 0 - 100% represent growth inhibition, and numbers from -100% - 0 represent cell death. For example, a value of 40 represents 60% growth inhibition. A value of 0 means no net growth occurred over the course of the experiment. A value of -40 indicates 40% of cells at the beginning of the experiment died by the end of the experiment. A value of -100 means all cells are dead at the end of the experiment.
# NCI-60 Human Tumor Cell Lines Screen was performed using the standard one-dose NCI protocol, which is described in more detail at https://dtp.cancer.gov/discovery_development/nci-60/default.htm.
# Compounds with GIPRCNT values below 10 were considered active. Activity score was based on GIPRCNT using the following formula: […]
# Score is 0 for GIPRCNT values of 100 or above, 50 for GIPRCNT values of 0, and 100 for GIPRCNT values of -100.
row,SMILES,growth
1,COc1ccc(Cn2c(Br)c3c(c2-c2cc(OC)c(OC)c(OC)c2)CCc2sc(NC(C)=O)nc2-3)cc1,39.2% (inactive)
2,O=C(CCN1C(=O)c2ccccc2C1=O)Nc1ccc(Cl)cc1,117% (inactive)
3,COC(=O)c1c2c(c(C)[n+]([O-])c1C)C(=O)C=C(NCc1ccccc1)C2=O,14.1% (inactive)
4,CN1CCN(Cc2ccc(C(=O)Nc3cncc(C#Cc4cnc(N)c5ccccc45)c3)cc2C(F)(F)F)CC1,-85.5% (active)
5,O=c1oc2ccc(I)cc2c(=O)n1-c1ccc(I)cc1F,-4.19% (active)
6,O=C(/C=C/c1ccc(C(F)(F)F)cc1)c1ccc(Nc2nc(NCCO)nc(N3CCOCC3)n2)cc1,94.1% (inactive)
7,CCCSC1=NC2C(N(CC)C(=O)N2CC)N1/N=C/C=C/c1ccccc1[N+](=O)[O-] (stereo not given),63.5% (inactive)
8,O=C1C(=O)c2c(ccc3ccccc23)-c2ccccc21,3.64% (active)
9,C=C1C(=O)O[C@H]2[C@H]1CC/C(COC(=O)/C=C\C(=O)O)=C\CC[C@@]1(C)O[C@@H]21,98.8% (inactive)
10,Brc1ccc(Nc2nc3ccccc3nc2Nc2ccc(Br)cc2)cc1,-44.2% (active)
11,O=c1cc(-c2ccccc2)oc2cc(OCc3cn(Cc4ccc(F)cc4)nn3)cc(OCc3cn(Cc4ccc(F)cc4)nn3)c12,29.9% (inactive)
12,CCN1C(=O)N(CC)C2Nn3c(s/c(=C4\C(=O)N(C(C)C)c5ccccc54)c3=O)=NC21 (stereo not given),55.1% (inactive)
13,Cc1ccc2sc3c(NCCCNCCO)nc4ccccc4c3c(=O)c2c1,79.8% (inactive)
14,CCOC(=O)c1cnc2c(C)cccc2c1Nc1ccc(C(C)=O)cc1,-93% (active)
15,Cc1ccc(S(=O)c2ccc([N+](=O)[O-])c3nonc23)cc1 (stereo not given),105% (inactive)
16,CCN1C(=O)N(c2ccccc2)C2Nn3c(s/c(=C4\C(=O)N(C(C)C)c5ccccc54)c3=O)=NC21 (stereo not given),118% (inactive)
17,O=C(COc1cc(O)c2c(=O)cc(-c3ccccc3)oc2c1)Nc1ccccc1C(F)(F)F,79.1% (inactive)
18,CSc1nc2c(c(=O)n1C)N=C1c3ccccc3C(=O)C1C(c1ccccc1)N2 (stereo not given),72.5% (inactive)
19,NC1(N2SC(S)=C3CCCC=C32)CCCCC1,114% (inactive)
20,O=C(CN1C=NC2C(N3CCOCC3)=NC=NC21)c1cccc2ccccc12 (stereo not given),109% (inactive)

row,SMILES,growth
1,O=C(Nc1ccc(F)cc1F)c1cc(Cl)ccc1O,25.3% (inactive)
2,COc1cc(C(=O)NN=C2c3ccccc3-c3ccccc32)cc(OC)c1OC,46.6% (inactive)
3,COC(=O)C1(C)COP(=O)(Nc2ccc(OC)cc2)OC1 (stereo not given),108% (inactive)
4,Cc1cccc(NC(=O)c2sc3nc4c(cc3c2N)CCCC4)c1C,68.5% (inactive)
5,CN(C)c1ccc(N=Cc2ccc(N3CCOCC3)cc2)cc1,114% (inactive)
6,Cc1cc(Nc2ccc(OCc3ccccc3)cc2)nc2cc(O)ccc12,59.2% (inactive)
7,COC(=O)c1c2c(c(C)[n+]([O-])c1C)C(=O)C=C(NCc1ccc(F)c(F)c1)C2=O,-19.3% (active)
8,COc1cc2nc(NC3CCCC3)nc(NC3CCN(C(C)C)CC3)c2cc1OC,87.1% (inactive)
9,Nc1nc2c(ncn2[C@@H]2O[C@H](CS)[C@@H](O)[C@H]2O)c(=O)[nH]1,98.6% (inactive)
10,O=C(CN1C(=O)/C(=C\c2ccc(Cl)cc2)SC1=S)Nc1ncc(Cc2ccc(Cl)cc2)s1,106% (inactive)
11,O=C1Nc2ccccc2/C1=C/c1cccs1,102% (inactive)
12,O=c1nc2sc3nc4ccccc4cc3cc-2s1,110% (inactive)
13,O=c1oc2ccc(-c3ccc(F)cc3F)cc2c(=O)n1-c1cccc(C(F)(F)F)c1,25% (inactive)
14,NS(=O)(=O)c1ccc(CCN=C=S)cc1,55% (inactive)
15,NC(CCl)=NCCC[C@H](N)C(=O)O,107% (inactive)
16,Oc1c(C(Nc2ccccn2)c2cccc(Oc3ccccc3)c2)ccc2cccnc12 (stereo not given),-97.2% (active)
17,COc1ccc(-c2nnc(COc3ccc(C(=O)/C=C/c4ccco4)cc3)o2)cc1,90.9% (inactive)
18,O=S(=O)(c1ccc(NC(=S)NC23CC4CC(CC(C4)C2)C3)cc1)N1CCCCC1,95% (inactive)
19,O=C(Nc1ccc(C23CC4CC(CC(c5ccccc5)(C4)C2)C3)cc1)c1cccs1,79.5% (inactive)
20,COc1cc(/C=C/C(=O)c2c(C)nc3ccccc3c2/C=C/c2ccccc2)cc(OC)c1OC,1.27% (active)
